“And” between values parts separate entries of the source, which are not always exact repeats. Equal entries are not always repeated. Results filed as inconclusive are left out. Some compounds were tested as several samples or in several runs, with calls that do not always agree. The source made the active and inactive calls. Unless noted, the call rests on the fitted dose curve; in most records, active means well fitted curve in the direction sought with a large enough effect in the repeat runs; inconclusive means weak or mixed curves; inactive means no such curve, though single readings can be large; an effect the other way counts as inactive or inconclusive.
Assays:
[1] = qHTS assay for small molecule agonists of the antioxidant response element (ARE) signaling pathway (AID 651741; active means well fitted activation curve with a large enough effect in the signal ratio; the % refers to the signal ratio; further: potency means the concentration at half of the fitted maximal effect; on activation: % of control where 0% means no effect)
Method in brief: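 HepG2 ARE-bla cells plated at 2,000 cells/well and incubated 5 h at 37 C/5% CO2 received 23 nL compound in DMSO. After 16 h at 37 C, LiveBLAzer B/G FRET substrate was applied for 2 h at room temperature and fluorescence read.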

[2] = qHTS assay for small molecule activators of the p53 signaling pathway (AID 651743; active means well fitted activation curve with a large enough effect in the signal ratio, not every such curve was filed as active; the % refers to the signal ratio; further: potency means the concentration at half of the fitted maximal effect; on activation: series mostly up to about 92 µM; % of control where 0% means no effect); conditions: HCT-116 p53RE-bla, beta-lactamase FRET ratio, 16 h; activation: stronger effect = higher value
Method in brief: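 HCT-116 p53RE-bla, 4,000 cells/well; 5 h settle; cpd/DMSO 16 h, 37 C; LiveBLAzer B/G 2 h RT; fluorescence intensity.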

[3] = target: Tumor necrosis factor (Homo sapiens) (UniProt P01375); assay: qHTS assay to identify small molecules that stimulate Tumor Necrosis Factor-alpha (TNF-alpha) secretion (AID 651757; active means well fitted curve in the direction sought with a large enough effect in the signal ratio; the % refers to the signal ratio; further: 0% is about no effect)
Method in brief: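 THP-1 cells were exposed to compounds for 17 hrs at 37 C, after which secreted TNF-alpha was measured by homogeneous HTRF (TR-FRET) using cryptate- and XL665-labeled anti-TNF-alpha antibodies, read after 3 hr at room temperature.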

[4] = qHTS assay for environmental chemicals that activate the Aryl hydrocarbon Receptor (AhR) signaling pathway (AID 651777; active means well fitted curve in the direction sought with a large enough effect; an effect the other way counts as inactive or inconclusive; further: nearly all actives have a fitted effect of over 15% in size; further: potency means the concentration at half of the fitted maximal effect; on activation: % of control where 0% means no effect); conditions: 1A2-DRE human hepatoma cells, luciferase, 24 h; activation: stronger effect = higher value
Method in brief: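 Luminescence (One-Glo, 30 min, room temperature) reports AhR-driven luciferase in stably transfected human hepatoma cells bearing DRE and CYP1A2 promoter. Cells (1,200/well) were treated with compound for 24 hr at 37 C in qHTS format.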

[5] = target: Peroxisome proliferator-activated receptor alpha (Homo sapiens) (UniProt Q07869); assay: qHTS assay for small molecule agonists of the peroxisome proliferator-activated receptor alpha (PPARalpha) signaling pathway (AID 651778; active means well fitted curve in the direction sought with a large enough effect; an effect the other way counts as inactive or inconclusive; further: % of control where 0% means no effect); conditions: PathHunter PPARalpha complementation, chemiluminescence, 6 h; max response: stronger effect = higher value
Method in brief: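 Enzyme-fragment complementation assay in which ligand-bound PPARalpha translocates and forms an active enzyme that generates chemiluminescence. Cells were plated overnight, exposed to compound for 6 hr at 37 C, and then given detection reagent for 60 min at room temperature.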

[6] = target: Nuclear receptor ROR-gamma (Homo sapiens) (UniProt P51449); assay: qHTS assay for small molecule antagonists of the retinoid-related orphan receptor gamma (ROR-gamma) signaling pathway (AID 651802; active means well fitted curve in the direction sought with a large enough effect; an effect the other way counts as inactive or inconclusive; further: nearly all actives have a fitted effect of over 60% in size; further: potency means the concentration at half of the fitted maximal effect)
Method in brief: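 CHO cells carrying TET-inducible ROR-gamma and an ROR response element–luciferase reporter were exposed to compound, then induced with doxycycline. After 16hr at 37C, luminescence was read; lower signal indicates antagonism.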

[7] = qHTS assay for small molecule agonists of the antioxidant response element (ARE) signaling pathway measured by Nrf2-dependant transcriptional activity (AID 720636); further: potency means the concentration at half of the fitted maximal effect; on activation: % of control where 0% means no effect
Method in brief: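 Nrf2-dependent transcription read as ONE-Glo luciferase signal from ARE-luc HepG2 reporter cells after 16 hr compound treatment at 37 C, 5% CO2, in assay medium with 1% dialyzed FBS.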

[8] = qHTS assay for small molecule antagonists of the retinoid-related orphan receptor gamma (ROR-gamma) signaling pathway - cell viability counter screen (AID 720652);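 further: compound exposure lasted 16 hr before ATP read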; further: potency means the concentration at half of the fitted maximal effect
Method in brief: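 Counter screen in CHO cells carrying TET-inducible ROR-gamma and an ROR response element-luciferase reporter; cells plated 5 hr, compound pinned, doxycycline added, then 16 hr at 37 C. Viability read as intracellular ATP by CellTiter-Glo luminescence.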

[9] = qHTS assay for small molecule agonists of the antioxidant response element (ARE) signaling pathway measured by Nrf2-dependant transcriptional activity - cell viability counter screen (AID 720653); conditions: ARE-bla HepG2 viability, CellTiter-Glo ATP luminescence, 16 h; max response: stronger effect = lower value; further: potency means the concentration at half of the fitted maximal effect; on max response: on the % scale 0 is the no-effect control and ±100 the full control effect
Method in brief: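 ARE-bla HepG2 cells treated with compounds for 16 h at 37C; this counter screen measures viability as intracellular ATP by CellTiter-Glo luminescence after 30 min at room temperature.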

[10] = qHTS assay for small molecule activators of the nuclear factor-kappa B (NF-kB) signaling pathway (AID 651749; active means well fitted activation curve with a large enough effect in the signal ratio; the % refers to the signal ratio; further: series mostly up to about 77 µM; % of control where 0% means no effect); conditions: NF-kB-bla ME-180 cells, beta-lactamase FRET ratio, 16 h; stronger effect = higher value
Method in brief: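 Incubation lasted 16 hr at 37C in 5% CO2 after 23 nL compound addition to ME-180 NF-kB-bla cells. Activation appears as beta-lactamase-mediated FRET loss.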

[11] = qHTS assay for small molecule disruptors of the mitochondrial membrane potential - 5 hr assay (AID 651755; calls by dose curve; further: nearly all actives have a fitted effect of over 40% in size; further: potency means the concentration at half of the fitted maximal effect)
Method in brief: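 HepG2 cells (2,000/well), attached overnight, exposed to compound 5 hr at 37C, then Mito-MPS dye 30 min. Fluorescence read for monomers (490/535 nm) and aggregates (540/590 nm).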

[12] = qHTS assay for small molecule disruptors of the mitochondrial membrane potential - 1 hr assay (AID 651754; calls by dose curve; further: nearly all actives have a fitted effect of over 35% in size; further: potency means the concentration at half of the fitted maximal effect)
Method in brief: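 HepG2 cells, attached overnight at 37C, were exposed to compound or DMSO vehicle for 1 hr at 37C, 5% CO2, then stained with Mito-MPS dye for 30 min. Red aggregate versus green monomer fluorescence reports membrane potential.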

Nuclear receptor ROR-gamma (Homo sapiens), sequence (P51449 whole entry, looked up): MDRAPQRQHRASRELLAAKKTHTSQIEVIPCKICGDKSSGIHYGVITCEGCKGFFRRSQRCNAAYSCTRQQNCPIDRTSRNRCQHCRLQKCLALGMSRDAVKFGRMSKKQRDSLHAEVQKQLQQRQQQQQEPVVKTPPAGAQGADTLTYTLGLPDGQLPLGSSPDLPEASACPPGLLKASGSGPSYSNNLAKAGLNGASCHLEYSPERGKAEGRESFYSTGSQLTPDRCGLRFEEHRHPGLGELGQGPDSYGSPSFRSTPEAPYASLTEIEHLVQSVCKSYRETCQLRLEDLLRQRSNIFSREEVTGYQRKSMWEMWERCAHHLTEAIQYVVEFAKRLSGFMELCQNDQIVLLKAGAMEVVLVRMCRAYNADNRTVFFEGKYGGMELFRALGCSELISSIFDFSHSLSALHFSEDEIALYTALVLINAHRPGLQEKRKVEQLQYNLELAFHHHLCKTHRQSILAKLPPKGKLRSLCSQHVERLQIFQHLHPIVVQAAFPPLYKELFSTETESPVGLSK
Peroxisome proliferator-activated receptor alpha (Homo sapiens), sequence (Q07869 whole entry, looked up, the tested form may be a part): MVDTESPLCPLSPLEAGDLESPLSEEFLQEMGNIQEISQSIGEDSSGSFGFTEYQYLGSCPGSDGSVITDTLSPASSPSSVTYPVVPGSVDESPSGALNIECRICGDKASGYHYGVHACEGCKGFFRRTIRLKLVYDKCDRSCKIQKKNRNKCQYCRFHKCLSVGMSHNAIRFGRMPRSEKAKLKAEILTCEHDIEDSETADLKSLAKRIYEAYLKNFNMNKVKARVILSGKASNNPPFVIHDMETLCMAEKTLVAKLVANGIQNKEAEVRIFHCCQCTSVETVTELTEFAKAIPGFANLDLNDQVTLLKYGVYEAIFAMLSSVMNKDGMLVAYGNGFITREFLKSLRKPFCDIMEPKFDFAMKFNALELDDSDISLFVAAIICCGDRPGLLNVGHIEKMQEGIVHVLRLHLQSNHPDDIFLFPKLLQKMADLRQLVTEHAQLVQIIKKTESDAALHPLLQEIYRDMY
Tumor necrosis factor (Homo sapiens), sequence (P01375 whole entry, looked up): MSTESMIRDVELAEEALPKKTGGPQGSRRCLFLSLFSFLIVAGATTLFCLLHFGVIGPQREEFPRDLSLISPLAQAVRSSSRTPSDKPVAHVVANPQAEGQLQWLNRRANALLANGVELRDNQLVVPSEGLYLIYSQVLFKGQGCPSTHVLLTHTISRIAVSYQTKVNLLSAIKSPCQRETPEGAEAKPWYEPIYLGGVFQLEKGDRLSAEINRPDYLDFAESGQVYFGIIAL

O=S(=O)(c1ccc(Cl)cc1)c1ccc(Cl)cc1
active: Potency [1] 66.8 µM
inactive: activation [2] -0.565% and -3.02% and 0.243% | outcome [3] | activation [4] -0.947% and -1.11% and 1.55% | max response [5] 2.6% and -3.68% and -3.44% | Potency [6] | Potency [7] | Potency [8] | max response [9] -11% and -26.7% and -18.8%

CC(C)(C)C(O)C(Oc1ccc(Cl)cc1)n1cncn1 (stereo unspecified)
inactive: Potency [1] | activation [2] -1.72% | activation [10] -0.211% | activation [4] 5.62% | Potency [7] | max response [9] -9.81%

CCCCOC(=O)c1ccccc1C(=O)OCc1ccccc1
inactive: Potency [1] | activation [2] 1.28% and 1.63% | activation [10] -1.25% and 0.0084% | Potency [11] | outcome [3] | activation [4] 12.8% and 3.39% | Potency [6] | Potency [7] | Potency [8] | max response [9] -1.29% and -2.62%

O=C(O)COc1ccccc1
inactive: Potency [1] | activation [2] -8.89% | activation [10] -0.0582% | outcome [3] | activation [4] 0.99% | Potency [7] | Potency [8] | max response [9] -7.55%

O=[N+]([O-])c1c2ccccc2cc2ccccc12
inactive: activation [2] 4.5% | outcome [3] | activation [4] 10% | Potency [6] | Potency [8] | max response [9] -1.85%
active: Potency [1] 53.1 µM | Potency [12] 11.9 µM | Potency [11] 29.8 µM

ClC1=C(Cl)[C@]2(Cl)[C@@H]3[C@@H]4C[C@@H]([C@H]5O[C@@H]45)[C@@H]3[C@@]1(Cl)C2(Cl)Cl
active: Potency [1] 54.5 µM
inactive: activation [2] -1.42% | activation [10] 5.88% | activation [4] -1.01% | max response [5] 12.3% | Potency [7] | max response [9] -16.9%

Nc1ccc(N=Nc2ccccc2)cc1
inactive: activation [2] -2.42% | max response [9] -5.85%
active: Potency [1] 27.3 µM

Nc1cccc2c(N)cccc12
inactive: Potency [6] | max response [9] -13.9%
active: Potency [1] 27.3 µM | Potency [12] 2.98 µM | Potency [11] 5.96 µM | Potency [4] 25.1 µM

COCCOCCO
inactive: Potency [1] | activation [10] -0.521% and -1.09% | activation [4] -0.559% and 0.0587% | Potency [7] | max response [9] -0.036% and -2.85%

C1CCC(NC2CCCCC2)CC1
inactive: Potency [1] | activation [2] -5.71% and -0.896% and -1.09% | outcome [3] | activation [4] -1.28% and -0.443% and 0.0289% | Potency [6] | Potency [7] | Potency [8] | max response [9] 1.26% and -8.57% and 6.08%

CC(=O)[O][Hg][c]1ccccc1
active: Potency [1] 47.3 µM | Potency [12] 16.8 µM | Potency [11] 13.3 µM | Potency [6] 0.531 µM | Potency [8] 1.33 µM | Potency [9] 35.5 µM and 14.1 µM
inactive: activation [4] -9.33% and -11.2% | Potency [7]

CC(C)(O)C(=O)Nc1ccc([N+](=O)[O-])c(C(F)(F)F)c1
active: Potency [1] 66.8 µM | Potency [12] 29.8 µM | Potency [11] 26.6 µM
inactive: activation [2] 4.44% | activation [4] -1.15% | Potency [7] | Potency [8] | max response [9] -5.91%

CC(C)(c1ccc(O)cc1)c1ccc(O)cc1
active: Potency [1] 42.2 µM and 47.3 µM and 30.6 µM | Potency [12] 26.6 µM and 13.3 µM | Potency [11] 33.5 µM

COc1nn(CSP(=S)(OC)OC)c(=O)s1
inactive: Potency [1] | activation [2] 0.0507% | activation [10] -0.901% | activation [4] -1.09% | Potency [7] | max response [9] -11.6%

O=C(O)c1cc(Oc2ccc(C(F)(F)F)cc2Cl)ccc1[N+](=O)[O-]
inactive: Potency [1] | activation [10] -1.27% | activation [4] 2.44% | Potency [7] | max response [9] -5.54%

COC(C)(C)CCCC(C)C/C=C/C(C)=C/C(=O)OC(C)C (stereo unspecified)
active: Potency [1] 48.6 µM and 66.8 µM
inactive: activation [2] -4.75% and -1.61% | activation [10] -3.22% and 0.402% | Potency [12] | Potency [11] | outcome [3] | activation [4] 4.38% and 10.5% | Potency [6] | max response [9] -7.11% and 1.67%

O=S(=O)(O)C(F)(F)C(F)(F)C(F)(F)C(F)(F)F
inactive: activation [2] -0.542% and -4.63% | activation [10] -0.249% and 0.21% | activation [4] 1.87% and 3.11% | Potency [7] | max response [9] -3.1% and 4.61%
30.6 µM (active) and inactive: Potency [1]

Nc1ccc(Cl)cc1N
inactive: activation [2] 1.69% and 0.406% | activation [10] 0.983% and -0.776% | Potency [6] | Potency [8] | max response [9] -19.8%
active: Potency [1] 4.22 µM and 27.3 µM | Potency [12] 8.41 µM | Potency [11] 13.3 µM | Potency [4] 50.1 µM and 39.8 µM

Nc1ccc([N+](=O)[O-])cc1O
active: Potency [1] 13.3 µM and 15.4 µM | Potency [11] 37.6 µM

CCCN(CCC)c1c([N+](=O)[O-])cc(S(N)(=O)=O)cc1[N+](=O)[O-]
active: Potency [1] 61.1 µM
inactive: activation [10] -2.96% | activation [4] -1.72% | max response [5] 9.4% | Potency [7]

CN(C)NC(=O)CCC(=O)O
inactive: Potency [1] | activation [2] 0.825% and -3.72% | activation [10] 0.502% and -0.298% | Potency [12] | Potency [11] | outcome [3] | activation [4] 0.139% and -1.5% | Potency [6] | Potency [7] | Potency [8] | max response [9] -0.912% and -0.667%

CCOCCOC(C)=O
inactive: Potency [1] | activation [2] -0.566% | outcome [3] | activation [4] -0.221% | Potency [6] | Potency [7] | Potency [8] | max response [9] 4.03%

O=[N+]([O-])c1cc([N+](=O)[O-])c2ccccc2c1
inactive: activation [2] -0.898% | activation [10] -0.323% | outcome [3] | activation [4] 11.7% | Potency [6] | Potency [8] | max response [9] -11.7%
active: Potency [1] 5.96 µM | Potency [12] 33.5 µM | Potency [7] 42.2 µM

O=S(=O)(O)C(F)(F)C(F)(F)C(F)(F)C(F)(F)C(F)(F)C(F)(F)C(F)(F)C(F)(F)F
inactive: Potency [1] | activation [2] -2.58% and 0.715% | activation [4] 1.49% and 0.543% | Potency [7] | max response [9] 2.35% and -3.55%

CCCCCC[C@H]1C(=O)O[C@H](C)[C@H](NC(=O)c2cccc(NC=O)c2O)C(=O)O[C@@H](C)[C@@H]1OC(=O)CC(C)C
active: Potency [1] 4.33 µM | Potency [2] 0.02 µM
inactive: activation [10] 2.55% | activation [4] -1.12% | Potency [7] | max response [9] -26.8%

COc1ccc(C(c2ccc(OC)cc2)C(Cl)(Cl)Cl)cc1
active: Potency [1] 33.5 µM and 61.1 µM | Potency [12] 23.7 µM and 37.6 µM | Potency [11] 37.6 µM | Potency [6] 26.6 µM | Potency [8] 66.8 µM and 42.2 µM
inactive: activation [2] 2.38% and 0.818% | activation [10] 1.06% and 0.442% and 3.56% | outcome [3] | activation [4] 1.39% and 11.4% and 6.25% | Potency [7] | max response [9] 5.23% and -7.02% and -11.5%

CCCCC(CC)COC(=O)c1ccccc1C(=O)O (stereo unspecified)
active: Potency [1] 54.5 µM

CO/C=C(/C(=O)OC)c1ccccc1Oc1cc(Oc2ccccc2C#N)ncn1
active: Potency [1] 13.7 µM
inactive: activation [2] 25% | activation [4] 1.61% | Potency [7]

C=CC(=O)NCNC(=O)C=C
inactive: activation [2] -3.11% and -4.69% | activation [10] -0.065% and -1.61% | outcome [3] | activation [4] 1.7% and 2.02% | Potency [7] | Potency [8] | max response [9] 1.98% and -12.5%
active: Potency [1] 37.6 µM and 30.6 µM

Reference: PubChem BioAssay (NCATS)
